Data: PubChem BioAssay AID1159580 (chemical genetic matrix, 2015)
Values joined by “and” are separate entries in the source; they are usually repeats but may differ in a detail not shown here. Equal values may be shown once. Hit rate of the full screen: of about 5,500 compounds, about 2,000 (36%) were called active. Not shown: some 18% with an inconclusive outcome. Rule as the data show it: active = normalized growth mostly below about 0.91 (no sharp cut-off); inconclusive = no clear call, values can overlap the other calls; inactive = mostly above about 0.92. The list shows a part of the results.

Assay: chemical genetic growth profiling, strain panel (AID 1159580);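 also: tested at 20 µM; growth read once vehicle control cultures reached saturation at 30 °C; 1 = growth at the plate median or of vehicle wells; lower values mean less growth of the strain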
Details: S. cerevisiae deletion strains, growth OD

Measured: normalized growth

CN(C)c1nc(N(C)C)nc(N(C)C)n1
inactive: locus YAL021C, strain ccr4, hits give low values 0.992 | locus YAL026C, strain drs2, hits give low values 0.979 | locus YAL030W, strain snc1, hits give low values 1 | locus YAL040C, strain CLN3, hits give low values 0.972 | locus YBL061C, strain skt5, hits give low values 0.959 | locus YBR009C, strain hhf1, hits give low values 0.97 | locus YBR021W, strain FUR4, hits give low values 1 | locus YBR023C, strain chs3, hits give low values 0.969 | locus YBR171W, strain sec66, hits give low values 0.976 | locus YBR229C, strain ROT2, hits give low values 1.01 | locus YBR231C, strain swc5, hits give low values 0.971 | locus YBR279W, strain paf1, hits give low values 1.01 | locus YCL011C, strain gbp2, hits give low values 0.959 | locus YCL016C, strain dcc1, hits give low values 0.966 | locus YCL029C, strain bik1, hits give low values 1.03 | locus YCL061C, strain MRC1, hits give low values 0.979 | locus YCL069W, strain vba3, hits give low values 0.986 | locus YCR088W, strain abp1, hits give low values 0.989 | locus YDL005C, strain med2, hits give low values 0.984 | locus YDL035C, strain GPR1, hits give low values 1.02 | locus YDL040C, strain nat1, hits give low values 0.991 | locus YDL074C, strain BRE1, hits give low values 0.991 | locus YDL101C, strain DUN1, hits give low values 1.01 | locus YDL134C, strain PPH21, hits give low values 1.01 | locus YDL185W, strain tfp1, hits give low values 1.02 | locus YDL192W, strain arf1, hits give low values 1.02 | locus YDR001C, strain nth1, hits give low values 0.977 | locus YDR069C, strain doa4, hits give low values 0.979 | locus YDR101C, strain arx1, hits give low values 1.01 | locus YDR137W, strain rgp1, hits give low values 0.924 | locus YDR150W, strain NUM1, hits give low values 1 | locus YDR159W, strain sac3, hits give low values 0.963 | locus YDR162C, strain NBP2, hits give low values 1.02 | locus YDR195W, strain ref2 0.998 | locus YDR297W, strain sur2, hits give low values 0.981 | locus YDR318W, strain mcm21, hits give low values 1.02 | locus YDR334W, strain swr1, hits give low values 0.942 | locus YDR335W, strain msn5, hits give low values 0.97 | locus YDR363W, strain ESC2, hits give low values 1.03 | locus YDR388W, hits give low values 1.02 | locus YDR392W, strain spt3, hits give low values 0.899 | locus YDR502C, strain sam2, hits give low values 1.01 | locus YEL003W, strain gim4, hits give low values 0.987 | locus YEL037C, strain rad23, hits give low values 0.988 | locus YEL061C, strain CIN8 (second series), hits give low values 0.976 | locus YEL061C, strain CIN8, hits give low values 1 | locus YER002W, strain NOP16, hits give low values 0.995 | locus YER015W, strain faa2, hits give low values 0.969 | locus YER016W, strain bim1, hits give low values 0.987 | locus YER110C, hits give low values 1.02 | locus YER111C, strain swi4, hits give low values 0.981 | locus YER155C, strain BEM2 (second series), hits give low values 0.975 | locus YER155C, strain BEM2, hits give low values 1 | locus YER167W, strain BCK2, hits give low values 1.01 | locus YFR010W, strain ubp6, hits give low values 0.956 | locus YGL078C, strain dbp3, hits give low values 1.01 | locus YGL086W, strain mad1, hits give low values 1 | locus YGL167C, strain pmr1, hits give low values 0.975 | locus YGL173C, strain kem1, hits give low values 0.959 | locus YGL227W, strain vid30, hits give low values 0.989 | locus YGL240W, strain doc1, hits give low values 0.966 | locus YGL248W, strain PDE1, hits give low values 1.01 | locus YGL253W, strain hxk2, hits give low values 0.987 | locus YGR078C, strain PAC10, hits give low values 1 and 0.999 | locus YGR135W, strain pre9, hits give low values 1.03 | locus YGR252W, strain gcn5, hits give low values 1.05 | locus YHR013C, strain ard1, hits give low values 0.964 | locus YHR027C, strain rpn1, hits give low values 0.959 | locus YHR030C, strain SLT2, hits give low values 1.01 and 0.974 | locus YHR079C, strain IRE1 (second series), hits give low values 1.02 | locus YHR079C, strain IRE1, hits give low values 0.981 | locus YHR094C, strain hxt1, hits give low values 1.02 | locus YHR129C, strain ARP1, hits give low values 1.01 | locus YHR142W, strain chs7, hits give low values 0.929 | locus YHR200W, strain rpn10, hits give low values 1.02 | locus YIL066C, strain RNR3, hits give low values 1.01 | locus YIL073C, strain SPO22, hits give low values 1.09 | locus YIL125W, strain kgd1, hits give low values 1.02 | locus YIR030C, strain dcg1, hits give low values 1.03 | locus YJL092W, strain hpr5, hits give low values 0.988 | locus YJL095W, strain BCK1 (second series), hits give low values 0.975 | locus YJL095W, strain BCK1, hits give low values 1 and 0.97 | locus YJL115W, strain asf1, hits give low values 0.959 | locus YJL129C, strain trk1, hits give low values 0.999 | locus YJL134W, strain LCB3, hits give low values 1.01 | locus YJL154C, strain vps35, hits give low values 0.986 | locus YJL164C, strain tpk1, hits give low values 0.989 | locus YJL166W, strain qcr8, hits give low values 0.958 | locus YJL168C, strain set2, hits give low values 1.01 | locus YJL187C, strain SWE1 (second series), hits give low values 1 | locus YJL187C, strain SWE1, hits give low values 0.978 | locus YJR043C, strain POL32, hits give low values 1.01 | locus YJR066W, strain TOR1, hits give low values 0.947
